Measured values: PubChem BioAssay
Calls of active or inactive are those of the source. Unless noted, no rule for the calls is given here.

What was measured:
[1] = resazurin metabolic signal in HepG2 cells – cell-based, resazurin fluorescence, 24 h, PK04 Diversity Set, profiling panel (AID 1172); conditions: HepG2 viability, higher = more signal; also: test concentration not given here
[2] = budding yeast growth changes without added modifier – OD600, strain BY4716, 24 h, basal condition, primary screen (AID 1173); conditions: S. cerevisiae BY4716 growth, OD600, 24 h; higher = more signal, called active from +8 up or from −8 down
[3] = viability profiling in MM1S myeloma cells – cell-based, resazurin fluorescence, basal, 24 h, PK04 Diversity Set, profiling panel (AID 1174); conditions: higher = more signal, called active from +8 up or from −8 down;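 also: MM1S multiple myeloma cell line; test concentration not given here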
[4] = biological target: Dihydroorotate dehydrogenase (quinone), mitochondrial (Plasmodium falciparum (isolate 3D7)) (UniProt Q08210); test: inhibition of P. falciparum DHODH – biochemical, C-terminal His tag, absorbance 600 nm, primary screen (AID 1175); conditions: PfDHODH enzyme, DCIP absorbance 600 nm; higher = more signal, called active from +8 up or from −8 down;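 also: recombinant parasite enzyme with a five histidine tag at its C terminus; test concentration not given here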
[5] = inhibition of PAO1 biofilm formation – strain PAO1, LB-PBS medium, absorbance 600 nm, primary screen (AID 1176); also: test concentration not given here; conditions: P. aeruginosa PAO1 growth/biofilm, A600, 12 h; higher = more signal
[6] = growth modulation of vineyard yeast isolate – strain RM11-1a, OD600, basal, 24 h, primary screen (AID 1177);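 also: cultures grown under basal conditions with no added stressor; test concentration not given here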; conditions: S. cerevisiae RM11-1a growth, OD600, 24 h; higher = more signal, called active from +8 up or from −8 down
[7] = growth of efflux-deficient E. coli DRC39 – strain DRC39, OD650, 24 h, E. coli filamentation inducers, primary screen (AID 1178);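 also: growth measured as culture turbidity by optical density at 650 nm; test concentration not given here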; conditions: E. coli DRC39 acrAB, higher = more signal, called active from +8 up or from −8 down
[8] = growth of efflux-deficient E. coli DRC39 – strain DRC39, OD650, 48 h, E. coli filamentation inducers, primary screen (AID 1179);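 also: screen aims at cell division blockers that make cells filament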; conditions: E. coli DRC39 delta-acrAB growth, higher = more signal, called active from +8 up or from −8 down
[9] = viability profiling in RPMI8226 myeloma cells – cell-based, resazurin fluorescence, basal, 24 h, PK04 Diversity Set, profiling panel (AID 1180); conditions: higher = more signal;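 also: RPMI8826 multiple myeloma cell line at 5000 cells per well; test concentration not given here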
[10] = biological target: E3 ubiquitin-protein ligase XIAP (Homo sapiens) (UniProt P98170); test: small molecules binding XIAP protein – biophysical, small-molecule microarray, fluorescence 635 nm, primary screen (AID 1181); conditions: higher = more signal;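 also: score merges 667 nm emission and signal to noise over triplicate slides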
Chain of E3 ubiquitin-protein ligase XIAP (Homo sapiens) (P98170 whole entry, looked up): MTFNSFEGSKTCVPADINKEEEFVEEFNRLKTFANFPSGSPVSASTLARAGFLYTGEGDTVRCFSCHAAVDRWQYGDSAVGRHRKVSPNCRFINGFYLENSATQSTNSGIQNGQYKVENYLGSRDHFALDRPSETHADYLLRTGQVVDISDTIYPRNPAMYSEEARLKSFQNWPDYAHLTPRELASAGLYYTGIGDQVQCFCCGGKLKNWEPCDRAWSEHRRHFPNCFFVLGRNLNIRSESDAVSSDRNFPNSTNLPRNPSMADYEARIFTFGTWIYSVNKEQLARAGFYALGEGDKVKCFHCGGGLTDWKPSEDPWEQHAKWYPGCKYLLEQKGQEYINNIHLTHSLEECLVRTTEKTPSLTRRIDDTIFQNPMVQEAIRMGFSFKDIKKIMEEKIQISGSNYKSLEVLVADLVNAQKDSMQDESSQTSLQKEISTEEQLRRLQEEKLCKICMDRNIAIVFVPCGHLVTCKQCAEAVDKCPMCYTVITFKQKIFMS

Chain of Dihydroorotate dehydrogenase (quinone), mitochondrial (Plasmodium falciparum (isolate 3D7)) (Q08210 whole entry, looked up): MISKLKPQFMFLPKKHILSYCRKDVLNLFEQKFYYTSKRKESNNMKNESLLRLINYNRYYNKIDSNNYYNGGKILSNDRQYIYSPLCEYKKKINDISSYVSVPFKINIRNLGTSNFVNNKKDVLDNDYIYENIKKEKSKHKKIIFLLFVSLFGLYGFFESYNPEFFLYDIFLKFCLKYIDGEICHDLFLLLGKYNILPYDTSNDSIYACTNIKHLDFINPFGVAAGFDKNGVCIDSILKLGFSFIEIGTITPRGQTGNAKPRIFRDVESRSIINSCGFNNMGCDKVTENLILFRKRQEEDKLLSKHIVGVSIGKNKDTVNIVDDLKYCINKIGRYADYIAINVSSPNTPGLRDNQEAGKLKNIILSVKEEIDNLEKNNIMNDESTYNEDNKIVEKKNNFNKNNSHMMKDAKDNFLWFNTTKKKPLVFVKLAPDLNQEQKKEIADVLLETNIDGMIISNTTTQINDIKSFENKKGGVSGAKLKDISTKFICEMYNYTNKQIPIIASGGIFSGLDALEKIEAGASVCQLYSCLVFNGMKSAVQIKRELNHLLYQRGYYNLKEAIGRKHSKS

| SMILES | z-score [1] | z-score [2] | z-score [3] | composite z-score [4] | z-score [5] | z-score [6] | z-score [7] | z-score [8] | z-score [9] | composite z-score [10] |
| --- | --- | --- | --- | --- | --- | --- | --- | --- | --- | --- |
| CC=CC(O)C1C=CC2C(=O)N(c3ccccc3)C(=O)C2N1Nc1ccc(C(C)C)cc1 (stereo not given) | -1.76 | 0.474 (inactive) | -0.785 (inactive) | 0.784 (inactive) | 0.518 (inactive) | 1.11 (inactive) | -0.457 (inactive) | -1.02 (inactive) | -0.863 | 0.384 |
| O=C1O[C@H](c2ccccc2)[C@H](c2ccccc2)N2[C@H]1[C@@H](C(=O)O)[C@]1(C(=O)Nc3ccc(C#CC4=CCCCC4)cc31)[C@H]2c1ccc(OCCO)cc1 | 0.732 | 0.0899 (inactive) | 0.533 (inactive) | -14.1 (active) | 3.39 (inactive) | 1.26 (inactive) | 0.668 (inactive) | -0.175 (inactive) | -0.219 | -0.271 |
| N[C@@H](Cc1ccccc1)Cn1cc(-c2ccccc2)nn1 | -0.473 | -2.26 (inactive) | -0.29 (inactive) | 1.11 (inactive) | 0.444 (inactive) | -0.519 (inactive) | 0.405 (inactive) | -0.679 (inactive) | -0.587 | -0.377 |
| C=C[C@@H](COC(C)=O)N(Cc1ccc([N+](=O)[O-])cc1)S(=O)(=O)c1ccc(Br)cc1 | 0.835 | -0.367 (inactive) | 0.417 (inactive) | -1.01 (inactive) | -0.801 (inactive) | 1.19 (inactive) | 1.01 (inactive) | 0.469 (inactive) | 1.49 | 0.0345 |
| COc1ccc(CCNC(=O)[C@@]2(c3ccc([N+](=O)[O-])cc3)CC(=O)N(CC34CC5CC(CC(C5)C3)C4)[C@@H]2c2ccc(CO)cc2)cc1 | -1.86 | -0.125 (inactive) | -2.58 (inactive) | 0.682 (inactive) | 1.61 (inactive) | 0.526 (inactive) | -0.226 (inactive) | -0.281 (inactive) | -2.81 | 0.0073 |
| CC(=CC1CCCCC1)[C@@H](NC(=O)c1ccc(C(F)(F)F)cc1)c1ccc(-c2ccccc2)cc1 | 0.0536 | 1.08 (inactive) | -0.549 (inactive) | -0.468 (inactive) | 1.31 (inactive) | 0.088 (inactive) | -1.16 (inactive) | -0.822 (inactive) | -0.18 | -0.115 |
| COCCOC(=O)N1C(=O)[C@@]2(c3cc(C#Cc4ccc(OC)cc4)ccc31)[C@H](C(=O)N1CCN(c3ncccn3)CC1)[C@H]1C(=O)O[C@H](c3ccccc3)[C@H](c3ccccc3)N1[C@@H]2c1ccc(O)cc1 | -0.221 | 0.558 (inactive) | -1.68 (inactive) | -1.45 (inactive) | 1.42 (inactive) | -0.604 (inactive) | -0.0707 (inactive) | 1.09 (inactive) | 0.0808 | 0.134 |
